MITF primary = MITF inhibitors, primary screen, biochemical, AlphaScreen, human; Microphthalmia-associated transcription factor (Homo sapiens), O75030; AlphaScreen MITF homodimerization, bead proximity signal; inhibition, % at 2.6 µM; hit rate 0.91% among 650,000; AID 1259374, 2018; in the data active means inhibition above about 50%;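 further: 0% = vehicle wells with protein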
FBW7 activator = FBW7 E3 ligase activators, primary screen, biochemical, AlphaScreen, human | F-box/WD repeat-containing protein 7 (Homo sapiens), Q969H0 | AlphaScreen FBW7–phospho-cyclin E peptide binding, activator screen | normalized activity (activation), % at 26.1 µM | hit rate 0.13% among 650,000 | AID 1259310, 2017; in the data active means normalized activity above about 1.9%;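 further: purified mutant Fbw7 with reduced substrate affinity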
GPR151 activ = activators of human GPR151, primary screen, cell-based, PathHunter beta-arrestin, luminescence; hit rate 1% among 650,000; activation, % at 11.2 µM; PathHunter beta-arrestin GPR151 cells; in the data active means activation above about 4.9%;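 further: 0% = median of compound wells and 100% = cells with positive control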
Target sequence (Q8TDV0 whole entry, looked up): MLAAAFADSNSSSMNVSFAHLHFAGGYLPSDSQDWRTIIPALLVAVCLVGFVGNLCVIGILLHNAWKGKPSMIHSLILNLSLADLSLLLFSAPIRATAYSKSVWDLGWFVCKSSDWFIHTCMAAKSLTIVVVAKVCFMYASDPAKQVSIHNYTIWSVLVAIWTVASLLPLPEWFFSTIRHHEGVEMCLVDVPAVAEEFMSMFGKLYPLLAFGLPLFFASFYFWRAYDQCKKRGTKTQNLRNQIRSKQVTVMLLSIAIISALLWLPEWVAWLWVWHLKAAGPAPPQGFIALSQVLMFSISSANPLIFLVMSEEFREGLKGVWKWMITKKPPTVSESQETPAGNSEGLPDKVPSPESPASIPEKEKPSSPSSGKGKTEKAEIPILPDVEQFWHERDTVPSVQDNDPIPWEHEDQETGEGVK
TEAD-YAP inh = TEAD-YAP interaction inhibition, primary screen, TEAD-YAP interaction inhibitor project, luminescence, HEK-TIYL cells. TEAD-Gal4/YAP UAS-luciferase luminescence. inhibition, % at 9.12 µM. hit rate 1.4% among 640,000; in the data active means inhibition above about 32%;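 further: 0% = median of test compound wells and 100% = reference inhibitor wells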
GPR151 confirm = GPR151 activators, triplicate retest, confirmation, cell-based, PathHunter beta-arrestin, luminescence; AID 1508609, 2020; activation, % at 11.2 µM; GPR151 PathHunter beta-arrestin cells, 90 min; % of EA-reagent control over plate median; shares compounds with GPR151 activ; 6,700 tested, under 10 active;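 active means mean percent activation across replicates above the confirmation screen cutoff of 4.91%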
GPR119 counter = GPR119 activators in beta-arrestin cells, counter-screen for GPR151 activator project, cell-based, PathHunter beta-arrestin, luminescence, triplicate. shares compounds with GPR151 activ. 90 min; 0 = compound-well median, 100 = enzyme-acceptor control. activation, % at 11.2 µM. hit rate 0.3% among 6,700;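 active means mean percent activation in the counterscreen above 29.09%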;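 further: counterscreen on off-target GPR119 to flag nonselective hits from the GPR151 activator screen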
* marks the source's active call; other numbers are inactive results. Only some compounds are listed: those with a hit (about 3.5% of all), similar ones and a draw of the others.

Screening Cc1ccccc1NC(=O)C1Sc2nnc(C)n2NC1c1ccc(Cl)cc1 (stereo not drawn) returned MITF primary 3.4, FBW7 activator -0.1, GPR151 activ -0.4 and TEAD-YAP inh 8.1.
Screening CCOC(=O)C(C)N1C(=O)S/C(=C/c2cc(C)n(-c3ccccn3)c2C)C1=O (stereo not drawn) returned MITF primary 4.7, FBW7 activator -0.2, GPR151 activ -1.1 and TEAD-YAP inh -21.2.
`Nc1nc(Cl)cc(NCCN2CCOCC2)n1` gave MITF primary 9.8, FBW7 activator 0.0, GPR151 activ 1.8 and TEAD-YAP inh 9.0.
For COc1cc(OC)cc(C(=O)Nc2ccc(-c3nc4ccc(C)cc4s3)cc2)c1 the results were MITF primary 9.5, FBW7 activator 0.1, GPR151 activ -0.1 and TEAD-YAP inh -2.5.
`O=C(NC1CC1)C1CC(Cc2cccc3ccccc23)=NO1` (stereo not drawn) gave MITF primary -23.5, FBW7 activator 0.0, GPR151 activ 0.3 and TEAD-YAP inh -60.1.
Screening Cc1cccc(C)c1OC(=O)c1cccc(Cl)c1 returned MITF primary -7.3, FBW7 activator -0.1, GPR151 activ -0.9 and TEAD-YAP inh -8.6.
Screening CCOC(=O)c1c(NC(=O)c2ccc([N+](=O)[O-])cc2)sc(C(=O)OC)c1C returned MITF primary -2.4, FBW7 activator 0.0, GPR151 activ 5.3*, TEAD-YAP inh 5.8, GPR151 confirm -0.1 and GPR119 counter -11.4.
For Cc1ccc(-n2c(C)c3c(C)nnc(C)c3c2C)cc1N the results were MITF primary -3.8, FBW7 activator 0.1, GPR151 activ 5.3*, TEAD-YAP inh -4.8, GPR151 confirm 0.8 and GPR119 counter -3.1.
Screening Cc1ccc(-c2nc(C(N)=O)c3[nH]c(=O)n(C4CCCCC4)c3n2)cc1 returned MITF primary -4.4, FBW7 activator 0.0, GPR151 activ 1.6 and TEAD-YAP inh -4.7.
COC(=O)c1ccc(OCc2cccc(F)c2)c(OC)c1 was read as MITF primary 7.1, FBW7 activator 1.0, GPR151 activ 5.9*, TEAD-YAP inh -30.1, GPR151 confirm -1.0 and GPR119 counter -9.7.
CC(=O)c1cccc(NC(=O)CN(C)S(=O)(=O)c2ccc(F)cc2)c1 was read as MITF primary 0.0, FBW7 activator 0.0, GPR151 activ 5.9*, TEAD-YAP inh -6.5, GPR151 confirm -0.9 and GPR119 counter -7.2.
`O=C(c1ccccc1Cl)N1N=C(c2cccnc2)CC1c1ccccc1O` (stereo not drawn) gave MITF primary 9.1, FBW7 activator -0.1, GPR151 activ 6.7*, TEAD-YAP inh 15.3, GPR151 confirm -0.8 and GPR119 counter 6.0.
`COCCNc1ccnc2c(-c3cccc(N(C)C)c3)cnn12` gave MITF primary 9.5, FBW7 activator -0.4, GPR151 activ 0.3 and TEAD-YAP inh -22.5.
`CCS(=O)(=O)c1ncc(Cl)c(C(=O)Nc2cccc(C)c2)n1` gave MITF primary 5.1, FBW7 activator 0.2, GPR151 activ -0.6 and TEAD-YAP inh -23.5.
`CCOCCCNC(=O)c1cc([N+](=O)[O-])ccc1Cl` gave MITF primary 10.5, FBW7 activator -0.1, GPR151 activ 22.7*, TEAD-YAP inh 6.3, GPR151 confirm 0.7 and GPR119 counter -4.5.
For O=C(Nc1ccc2oc(-c3ccccc3Cl)nc2c1)c1cc([N+](=O)[O-])ccc1Cl the results were MITF primary 4.1, FBW7 activator 0.1, GPR151 activ 2.4 and TEAD-YAP inh 26.4.
Screening Cc1cc(C)cc(NC(=O)C2CCN(c3nnc(-n4c(C)ccc4C)s3)CC2)c1 returned MITF primary 4.8, FBW7 activator 0.0, GPR151 activ 5.5*, TEAD-YAP inh 5.1, GPR151 confirm 0.0 and GPR119 counter -10.1.
`CCCCn1c2c(c(=O)n(C)c1=O)C(CC(=O)O)C(=O)N2` (stereo not drawn) gave MITF primary -3.7, FBW7 activator -0.2, GPR151 activ 1.7 and TEAD-YAP inh 7.4.
Cc1cc(NC(=O)c2ccc(Br)cc2)n(-c2ccccc2)n1 was read as MITF primary 7.0, FBW7 activator 0.1, GPR151 activ -0.1 and TEAD-YAP inh 9.3.
Screening Cc1ccc(NC(=O)c2ccc(F)cc2C)cc1 returned MITF primary 2.9, FBW7 activator -0.3, GPR151 activ 5.3*, TEAD-YAP inh -20.9, GPR151 confirm 0.0 and GPR119 counter -2.7.
`Cn1cc(CCC(=O)NC2CCN(Cc3ccccc3)CC2)c2ccccc21` gave MITF primary 1.3, FBW7 activator -0.2, GPR151 activ 5.9*, TEAD-YAP inh -4.1, GPR151 confirm 2.0 and GPR119 counter 1.3.
FC(F)(F)Oc1ccc(-c2cnn3c(NCCCN4CCOCC4)ccnc23)cc1 was read as MITF primary -23.2, FBW7 activator -0.1, GPR151 activ 0.3 and TEAD-YAP inh 2.9.
`CC(=O)c1ccc(NC(=O)c2ccc3nc(N4CCOCC4)sc3c2)cc1` gave MITF primary 15.0, FBW7 activator -0.1, GPR151 activ 0.3 and TEAD-YAP inh 1.4.
Screening CCCCCn1c(SCc2cccc(Cl)c2)nc2cc(C(=O)N3CCCC3)ccc2c1=O returned MITF primary -8.5, FBW7 activator 0.0, GPR151 activ 0.0 and TEAD-YAP inh -5.0.
For CCOC(=O)N1CCN(Cc2cc(=O)oc3ccc(OC)cc23)CC1 the results were MITF primary 11.9, FBW7 activator 0.0, GPR151 activ 14.2*, TEAD-YAP inh -22.9, GPR151 confirm -0.3 and GPR119 counter 0.6.
`CCOc1cc(C2CC(=O)NC3=C2C(=O)CC(c2ccc(OC)c(OC)c2)C3)ccc1O` (stereo not drawn) gave MITF primary 17.5, FBW7 activator 0.2, GPR151 activ 6.3*, TEAD-YAP inh -1.2, GPR151 confirm 0.0 and GPR119 counter 1.2.
For CCOC(=O)N1CCc2c(sc(NC(=O)/C=C/c3ccc([N+](=O)[O-])cc3)c2C#N)C1 the results were MITF primary 0.8, FBW7 activator -0.1, GPR151 activ 1.2 and TEAD-YAP inh 28.9.
`COc1ccc(C2C(C#N)=C(N)Oc3c2sc2ccccc32)c2ccccc12` (stereo not drawn) gave MITF primary 11.6, FBW7 activator 0.2, GPR151 activ -1.2 and TEAD-YAP inh 3.0.
CCOC(=O)c1ccc(NC(=O)CSc2nc3c(c(=O)n2CC)SC(C)C3)cc1 (stereo not drawn) was read as MITF primary 1.9, FBW7 activator -0.1, GPR151 activ 5.1*, TEAD-YAP inh 20.1, GPR151 confirm 1.1 and GPR119 counter 10.1.

Screening results from PubChem BioAssay.
